The term AC50 denotes the concentration giving half of the maximal activity seen.

Activity calls are given as the source filed them. The calls were made as follows: active = hit-call score of the fitted dose curve at least 0.9, where 1 is the maximum; inactive = score below 0.9.

Read-out in experiment [1]: flavin-containing dimethylaniline monooxygenases 3 (FMO3), FMO3 (gene 2328)
Briefly: LTEA_HepaRG_FMO3: Life Technologies and Expression Analysis (LTEA) Assay for flavin-containing dimethylaniline monooxygenases 3 (FMO3) using HepaRG (AID 2283453). The following applies: mRNA level, 48 h; actives raise or lower the signal. An outline of the steps:
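Differentiated HepaRG cells in serum-free induction medium, exposed 48 h in duplicate to 8 half-log concentrations up to 100 uM in 0.5% DMSO. FMO3 mRNA by qRT-PCR, normalized to ACTB, GAPDH, POLR2A; bidirectional fit vs DMSO.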

Read-out in experiment [2]: Cytochrome P450 (CYP1A1), CYP1A1 (gene 1543)
The experiment in a line: LTEA_HepaRG_CYP1A1: Life Technologies and Expression Analysis (LTEA) Assay for Cytochrome P450 (CYP1A1) using HepaRG (AID 2283454). The following applies: mRNA level, 48 h; actives raise or lower the signal. An outline of the steps:
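CYP1A1 transcript levels measured by Fluidigm qRT-PCR against three housekeeping genes, 48 h after chemical dosing of human HepaRG cells (highest concentration 100 uM, half-log steps, 0.5% DMSO vehicle). Gain or loss of signal fitted relative to DMSO.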

Read-out in experiment [3]: CFLAR gene, CFLAR (gene 8837)
Briefly: LTEA_HepaRG_CFLAR: Life Technologies and Expression Analysis (LTEA) Assay for CFLAR gene using HepaRG (AID 2283455). The following applies: mRNA level, 48 h; actives raise or lower the signal. The essentials:
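Differentiated HepaRG cells in serum-free induction medium were exposed 48 h in duplicate to eight half-log concentrations up to 100 uM in 0.5% DMSO; mRNA measured by TaqMan qRT-PCR, normalized to ACTB, GAPDH, POLR2A; bidirectional fitting versus DMSO.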

Read-out in experiment [4]: Forkhead box O1 (FOXO1), FOXO1 (gene 2308)
The experiment in a line: LTEA_HepaRG_FOXO1: Life Technologies and Expression Analysis (LTEA) Assay for Forkhead box O1 (FOXO1) using HepaRG (AID 2283456). The following applies: mRNA level, 48 h; actives raise or lower the signal. An outline of the steps:
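Differentiated HepaRG cells, in serum-free induction medium with 0.5% DMSO, exposed 48 h in duplicate to 8-point half-log series from 100 uM. FOXO1 mRNA measured by TaqMan qRT-PCR, normalized to ACTB, GAPDH, POLR2A; bidirectional fit versus DMSO.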

Read-out in experiment [5]: growth arrest and DNA damage 45 (GADD45A), GADD45A (gene 1647)
The experiment in a line: LTEA_HepaRG_GADD45A: Life Technologies and Expression Analysis (LTEA) Assay for growth arrest and DNA damage 45 (GADD45A) using HepaRG (AID 2283458). The following applies: mRNA level, 48 h; actives raise or lower the signal. An outline of the steps:
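Differentiated HepaRG cells exposed 48 h in serum-free induction medium to 8 concentrations, top 100 uM in half-log steps, 0.5% DMSO. GADD45A mRNA quantified by qRT-PCR, normalized to ACTB, GAPDH and POLR2A; bidirectional fit versus DMSO.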

Read-out in experiment [6]: Forkhead box O3 (FOXO3), FOXO3 (gene 2309)
The experiment in a line: LTEA_HepaRG_FOXO3: Life Technologies and Expression Analysis (LTEA) Assay for Forkhead box O3 (FOXO3) using HepaRG (AID 2283459). The following applies: mRNA level, 48 h; actives raise or lower the signal. An outline of the steps: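 Differentiated human HepaRG cells, 48 h post-plating, exposed in duplicate for 48 h in serum-free induction medium; 8-point half-log series from 100 uM in 0.5% DMSO. FOXO3 mRNA by TaqMan qRT-PCR, normalized to ACTB/GAPDH/POLR2A; bidirectional fit versus DMSO.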

Read-out in experiment [7]: ABC Transporter (ABCB1), ABCB1 (gene 5243)
Briefly: LTEA_HepaRG_ABCB1: Life Technologies and Expression Analysis (LTEA) Assay for ABC Transporter (ABCB1) using HepaRG (AID 2283460). The following applies: mRNA level, 48 h; actives raise or lower the signal. The essentials: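 HepaRG cells exposed in duplicate for 48 h in serum-free induction medium to eight half-log concentrations up to 100 uM in 0.5% DMSO. ABCB1 mRNA quantified by qRT-PCR, normalised to ACTB, GAPDH and POLR2A; fitted bidirectionally versus DMSO.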

Read-out in experiment [8]: growth arrest and DNA damage 45 (GADD45B), GADD45B (gene 4616)
Briefly: LTEA_HepaRG_GADD45B: Life Technologies and Expression Analysis (LTEA) Assay for growth arrest and DNA damage 45 (GADD45B) using HepaRG (AID 2283461). The following applies: mRNA level, 48 h; actives raise or lower the signal. The essentials:
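Transcript level quantified by Fluidigm TaqMan qRT-PCR with three housekeeping genes for normalization, analyzed for up- or down-regulation against 0.5% DMSO. HepaRG cultures dosed 48 h at eight half-log concentrations up to 100 uM, duplicates.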

Read-out in experiment [9]: ABC Transporter (ABCC3), ABCC3 (gene 8714)
Briefly: LTEA_HepaRG_ABCC3: Life Technologies and Expression Analysis (LTEA) Assay for ABC Transporter (ABCC3) using HepaRG (AID 2283462). The following applies: mRNA level, 48 h; actives raise or lower the signal. The essentials: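 Transcript level by TaqMan qRT-PCR, normalised to three housekeeping genes, fitted in both directions relative to vehicle. Chemicals tested in duplicate at eight half-log concentrations up to 100 uM for 48 h on HepaRG cells (0.5% DMSO).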

Read-out in experiment [10]: ABC Transporter (ABCB11), ABCB11 (gene 8647)
Briefly: LTEA_HepaRG_ABCB11: Life Technologies and Expression Analysis (LTEA) Assay for ABC Transporter (ABCB11) using HepaRG (AID 2283463). The following applies: mRNA level, 48 h; actives raise or lower the signal. An outline of the steps: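 Differentiated human HepaRG cells in serum-free induction medium, dosed in duplicate for 48 h. Eight-point half-log series from 100 uM in 0.5% DMSO; ABCB11 mRNA by qRT-PCR, normalized to ACTB, GAPDH, POLR2A, fitted bidirectionally versus DMSO.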

Read-out in experiment [11]: ABC Transporter (ABCC2), ABCC2 (gene 1244)
The experiment in a line: LTEA_HepaRG_ABCC2: Life Technologies and Expression Analysis (LTEA) Assay for ABC Transporter (ABCC2) using HepaRG (AID 2283464). The following applies: mRNA level, 48 h; actives raise or lower the signal. An outline of the steps:
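Endpoint is ABCC2 transcript level from qRT-PCR, normalized to three housekeeping genes and fitted bidirectionally relative to DMSO. Human HepaRG cells received test chemical for 48 h at up to 100 uM (8 points, half-log steps, 0.5% DMSO), duplicate wells.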

Read-out in experiment [12]: Broad substrate specificity ATP-binding cassette transporter ABCG2 (Homo sapiens) (UniProt Q9UNQ0)
Briefly: LTEA_HepaRG_ABCG2: Life Technologies and Expression Analysis (LTEA) Assay for ABC Transporter (ABCG2) using HepaRG (AID 2283465). The following applies: mRNA level, 48 h; actives raise or lower the signal. An outline of the steps: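 Differentiated HepaRG cells were exposed for 48 h in serum-free induction medium to 8 half-log concentrations, top 100 uM, in 0.5% DMSO. ABCG2 mRNA was measured by qRT-PCR, normalized to ACTB, GAPDH and POLR2A, with bidirectional fitting versus DMSO.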

Read-out in experiment [13]: ATP-citrate lyase (ACLY), ACLY (gene 47)
The experiment in a line: LTEA_HepaRG_ACLY: Life Technologies and Expression Analysis (LTEA) Assay for ATP-citrate lyase (ACLY) using HepaRG (AID 2283466). The following applies: mRNA level, 48 h; actives raise or lower the signal. The essentials: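 Differentiated HepaRG cells exposed 48 h in serum-free induction medium to eight half-log concentrations up to 100 uM in 0.5% DMSO, duplicates. Transcript measured by Fluidigm TaqMan qRT-PCR, normalized to ACTB, GAPDH, POLR2A; bidirectional fit versus DMSO.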

Read-out in experiment [14]: Peroxisomal acyl-coenzyme A oxidase 1 (ACOX1) gene, ACOX1 (gene 51)
Briefly: LTEA_HepaRG_ACOX1: Life Technologies and Expression Analysis (LTEA) Assay for Peroxisomal acyl-coenzyme A oxidase 1 (ACOX1) gene using HepaRG (AID 2283467). The following applies: mRNA level, 48 h; actives raise or lower the signal. The essentials:
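HepaRG cells, plated 48 h then switched to serum-free induction medium, were exposed in duplicate for 48 h to 8-point half-log concentrations up to 100 uM in 0.5% DMSO. ACOX1 mRNA was measured by qRT-PCR, normalized to ACTB/GAPDH/POLR2A, and fitted bidirectionally versus DMSO.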

Read-out in experiment [15]: Alkaline Phosphatase, Placental (ALPP) gene, ALPP (gene 250)
The experiment in a line: LTEA_HepaRG_ALPP: Life Technologies and Expression Analysis (LTEA) Assay for Alkaline Phosphatase, Placental (ALPP) gene using HepaRG (AID 2283468). The following applies: mRNA level, 48 h; actives raise or lower the signal. An outline of the steps: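 ALPP transcript level, measured by qRT-PCR and normalized to three housekeeping genes (ACTB, GAPDH, POLR2A), after 48 h dosing of differentiated HepaRG in serum-free induction medium. Top concentration 100 uM with half-log dilutions (8 points, 0.5% DMSO, duplicates); bidirectional fitting relative to DMSO.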

Read-out in experiment [16]: Bcl-2 (BAD) gene, BAD (gene 572)
The experiment in a line: LTEA_HepaRG_BAD: Life Technologies and Expression Analysis (LTEA) Assay for Bcl-2 (BAD) gene using HepaRG (AID 2283469). The following applies: mRNA level, 48 h; actives raise or lower the signal. The essentials:
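Differentiated HepaRG cells were exposed in duplicate in 0.5% DMSO for 48 h to eight-point half-log concentrations up to 100 uM. BAD mRNA was measured by Fluidigm TaqMan qRT-PCR, normalized to ACTB, GAPDH and POLR2A, and fitted bidirectionally against DMSO.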

Read-out in experiment [17]: Bcl-2 (BAX) gene, BAX (gene 581)
The experiment in a line: LTEA_HepaRG_BAX: Life Technologies and Expression Analysis (LTEA) Assay for Bcl-2 (BAX) gene using HepaRG (AID 2283470). The following applies: mRNA level, 48 h; actives raise or lower the signal. An outline of the steps: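 Differentiated HepaRG cells exposed 48 h in serum-free induction medium, eight half-log concentrations from 100 uM, in duplicate, 0.5% DMSO vehicle. BAX mRNA by TaqMan qRT-PCR, normalised to ACTB, GAPDH and POLR2A.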

Experiment [18] in a line: CEETOX_H295R_TESTO: CeeTox H295R High-throughput Steroidogenesis Assay for Testosterone (TESTO) (AID 2283457). The following applies: actives raise or lower the signal. The essentials: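 Testosterone secreted into the medium over 48 h by H295R cells (maximum passage 10) was quantified by LC-MS/MS after MTBE extraction. Fitted in both directions against DMSO, with concentrations diluted until MTT viability was ≥70%.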

Read-out in experiment [19]: adenosine kinase (ADK) gene, ADK (gene 132)
The experiment in a line: LTEA_HepaRG_ADK: Life Technologies and Expression Analysis (LTEA) Assay for adenosine kinase (ADK) gene using HepaRG (AID 2283471). The following applies: mRNA level, 48 h; actives raise or lower the signal. An outline of the steps: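 Differentiated HepaRG cells dosed 48 h in serum-free induction medium, 0.5% DMSO vehicle, eight half-log concentrations from 100 uM, in duplicate. ADK mRNA by TaqMan qRT-PCR normalised to ACTB, GAPDH, POLR2A; bidirectional fit versus DMSO.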

Chain of Broad substrate specificity ATP-binding cassette transporter ABCG2 (Homo sapiens) (Q9UNQ0 whole entry, looked up): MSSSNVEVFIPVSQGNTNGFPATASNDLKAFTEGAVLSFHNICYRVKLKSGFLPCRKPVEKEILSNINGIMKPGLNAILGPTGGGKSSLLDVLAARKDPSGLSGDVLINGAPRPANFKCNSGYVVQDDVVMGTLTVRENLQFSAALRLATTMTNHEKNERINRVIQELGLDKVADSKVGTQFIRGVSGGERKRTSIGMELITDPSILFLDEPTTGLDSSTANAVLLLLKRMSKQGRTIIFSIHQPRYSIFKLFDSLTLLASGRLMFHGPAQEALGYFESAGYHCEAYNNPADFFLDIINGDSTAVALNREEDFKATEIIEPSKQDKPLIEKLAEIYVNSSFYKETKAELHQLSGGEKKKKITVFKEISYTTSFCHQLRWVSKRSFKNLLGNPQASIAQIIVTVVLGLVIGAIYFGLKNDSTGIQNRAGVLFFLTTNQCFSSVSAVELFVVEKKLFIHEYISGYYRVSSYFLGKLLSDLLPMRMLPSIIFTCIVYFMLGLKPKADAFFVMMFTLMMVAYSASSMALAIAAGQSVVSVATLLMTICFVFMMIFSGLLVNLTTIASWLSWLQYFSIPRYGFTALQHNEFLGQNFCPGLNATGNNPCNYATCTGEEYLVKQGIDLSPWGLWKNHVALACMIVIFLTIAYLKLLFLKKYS

`COP(=S)(OC)Oc1ccc([N+](=O)[O-])cc1`: the call in [1], in experiment [3], in [4], in experiment [5], in experiment [6] and in experiment [7] was inactive. The outcome in experiment [8], in experiment [9], in experiment [10], in [11], in [12] and in experiment [13] was inactive. Also, the result in [14], in experiment [15], in experiment [16] and in experiment [17] was inactive. In experiment [2], the AC50 is 44.2 µM (active).

In the case of `CCC(C)(C)C(=O)OC1=C(c2ccc(Cl)cc2Cl)C(=O)OC12CCCCC2`, the AC50 in experiment [1] was 66.4 µM (active); in [2] it was 50 µM (active); in experiment [10] it was 20.7 µM (active). The molecule was called inactive in experiment [3], in experiment [4], in experiment [18], in experiment [6], in experiment [7] and in [8]. Besides, the molecule was classed as inactive in experiment [9], in experiment [11], in experiment [12], in experiment [13], in experiment [14] and in experiment [15]. The molecule was called inactive in [16], in experiment [17] and in experiment [19].

With `C#CCN1C(=O)COc2cc(F)c(N3C(=O)C4=C(CCCC4)C3=O)cc21`, the outcome in experiment [1], in [3], in [4], in experiment [18], in [6] and in experiment [8] was inactive. The outcome in [9], in experiment [12], in [13], in experiment [14], in experiment [15] and in [16] was inactive. For the same molecule, the result in [17] was inactive. The AC50 was 65.6 µM (active) in [2], 9.92 µM (active) in experiment [7], 50 µM (active) in [10] and 8.81 µM (active) in experiment [11].
